From PubChem BioAssay (NCI)
Compounds without any hit were thinned out: in the full panel of roughly 79,000, 15% have a hit. Unmarked numbers belong to inactive results. Activity calls are given as the source filed them. Rule as the data show it: active = growth inhibition above about 70%; inactive = the rest.

Assays:
[1] = NCI Yeast Anticancer Drug Screen. Data for the rad50 strain (AID 155);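 also: 0% = growth of vehicle-only cultures of the same strain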; details: S. cerevisiae rad50 strain growth inhibition, stronger effect = higher value
How it was run: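 Compounds were tested on a yeast strain with an engineered DNA damage repair alteration; the reported value is growth inhibition normalised to vehicle treatment.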

[2] = NCI Yeast Anticancer Drug Screen. Data for the mec2-1 strain (AID 157); details: S. cerevisiae mec2-1 strain, stronger effect = higher value
How it was run: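 Each compound was tested on mec2-1 yeast, a strain altered in DNA damage repair or cell cycle control. Growth inhibition is reported relative to vehicle.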

[3] = NCI Yeast Anticancer Drug Screen. Data for the sgs1 mgt1 strain (AID 161);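 also: 0% = growth of cultures given vehicle only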; details: S. cerevisiae sgs1 mgt1 strain, stronger effect = higher value
How it was run: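 Inhibition of yeast growth, normalised to vehicle-treated controls, is reported for a strain bearing genetic alterations in DNA damage repair.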

[4] = NCI Yeast Anticancer Drug Screen. Data for the cln2 rad14 strain (AID 165);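 also: 0% = growth equal to vehicle treated cultures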; details: S. cerevisiae cln2 rad14 strain, stronger effect = higher value
How it was run: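 Test compounds were added to cln2 rad14 yeast cultures; inhibition of growth was then determined by comparison with vehicle treatment.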

[5] = NCI Yeast Anticancer Drug Screen. Data for the bub3 strain (AID 167); details: S. cerevisiae bub3 mutant strain, stronger effect = higher value
How it was run: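 Growth of a checkpoint-deficient yeast mutant is measured after compound exposure. Values represent inhibition relative to vehicle.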

[6] = NCI Yeast Anticancer Drug Screen. Data for the mlh1 rad18 strain (AID 175); details: S. cerevisiae mlh1 rad18 strain growth inhibition, stronger effect = higher value
How it was run: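 Inhibition values reflect reduced growth of mutant yeast versus vehicle-treated controls following compound exposure; the mutations affect DNA damage repair.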

[7] = at 5.0 µM (retest, dose inferred, filed as 0.5)
[8] = at 50.0 µM (retest, dose inferred, filed as 5.0)

| SMILES | growth inhibition [1, 7] | growth inhibition [1, 8] | growth inhibition ([1]; at 50.0 µM) | growth inhibition [2, 7] | growth inhibition [2, 8] | growth inhibition ([2]; at 50.0 µM) | growth inhibition [3, 7] | growth inhibition [3, 8] | growth inhibition ([3]; at 50.0 µM) | growth inhibition [4, 7] | growth inhibition [4, 8] | growth inhibition ([4]; at 50.0 µM) | growth inhibition [5, 7] | growth inhibition [5, 8] | growth inhibition ([5]; at 50.0 µM) | growth inhibition [6, 7] | growth inhibition [6, 8] | growth inhibition ([6]; at 50.0 µM) |
| --- | --- | --- | --- | --- | --- | --- | --- | --- | --- | --- | --- | --- | --- | --- | --- | --- | --- | --- |
| O=C1C(Cl)=C(Cl)C(=O)N1c1ccc(F)cc1 | 53% | 99% (active) | 52% | 42% | 100% (active) | 28.8% | 28% | 100% (active) | 88.3% (active) | 24% | 99% (active) | 89.2% (active) | 35% | 99% (active) | 90.8% (active) | 45% | 100% (active) | 48.1% |
| O=C1C(=O)c2cccc3cccc1c23 | 8% | 79% (active) | 64.2% | 8% | 51% | 30.4% | 3% | 34% | 21.1% | 6% | 50% | -3.15% | 13% | 82% (active) | 13.2% | 1% | 63% | 22.9% |
| O=C(CI)NCc1ccccc1 | 22% | 98% (active) | 97.8% (active) | 29% | 99% (active) | 99.2% (active) | 41% | 99% (active) | 99% (active) | 12% | 99% (active) | 97.8% (active) | 31% | 99% (active) | 99% (active) | 55% | 99% (active) | 99.2% (active) |
| CCn1c(O)c(C(=O)NC(C)c2ccc([N+](=O)[O-])cc2)c(=O)n(CC)c1=S (configuration not stated) | 31% | 91% (active) | 86.5% (active) | 33% | 96% (active) | 91.4% (active) | 24% | 83% (active) | 90.6% (active) | 17% | 46% | 88.8% (active) | 9% | 78% (active) | 89.3% (active) | 35% | 92% (active) | 87% (active) |
| CO/C(N)=C(\C#N)N=Cc1cccnc1 | 25% | 26% | 29.6% | 25% | 30% | 80.2% (active) | 20% | 32% | 36.7% | 26% | 25% | 15.4% | 29% | 47% | 48.2% | 29% | 25% | -25.4% |
| S=P(S)(Oc1ccccc1)Oc1ccccc1 | -10% | 25% | 56% | -18% | 18% | 77.7% (active) | 1% | 17% | 40.4% | -11% | 20% | 92.9% (active) | -4% | 38% | 75.2% (active) | -12% | 10% | 90.2% (active) |
| CCc1ccc2c(c1)N(CCCN(CCCl)CCCl)c1ccccc1S2 | -4% | 85% (active) | 98.5% (active) | 44% | 59% | 99.2% (active) | -4% | 89% (active) | 98.6% (active) | -1% | 53% | 96.8% (active) | -1% | 94% (active) | 98.5% (active) | -2% | 94% (active) | 98.6% (active) |
| CCOP(=O)(OCC)/C(C#N)=C/c1ccccc1Cl | 17% | 74% (active) | 82.5% (active) | -7% | 62% | 72.8% (active) | 2% | 65% | 79.8% (active) | 10% | 55% | 64.8% | 0% | 74% (active) | 72.7% (active) | -2% | 77% (active) | 81.8% (active) |
| C[N-]c1nnnn1C.[Au+].c1ccc([PH+](c2ccccc2)c2ccccc2)cc1 | 99% (active) | 97% (active) | 96.3% (active) | 99% (active) | 95% (active) | 97.9% (active) | 99% (active) | 97% (active) | 97% (active) | 96% (active) | 95% (active) | 97.2% (active) | 98% (active) | 96% (active) | 96% (active) | 97% (active) | 94% (active) | 97% (active) |
